B2AR ag = human beta-2 adrenergic receptor agonism by FAP; response, % (test concentration not listed); P07550; Am2.2-beta2AR cells, FAP receptor internalization, flow cytometry; actives 0.43% (n = 340,000); AID 504454;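 active = response above a set limit, near 3 SD of response in nonfluorescent compounds, cut at about 42% in these data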
Target sequence (P07550 whole entry, looked up): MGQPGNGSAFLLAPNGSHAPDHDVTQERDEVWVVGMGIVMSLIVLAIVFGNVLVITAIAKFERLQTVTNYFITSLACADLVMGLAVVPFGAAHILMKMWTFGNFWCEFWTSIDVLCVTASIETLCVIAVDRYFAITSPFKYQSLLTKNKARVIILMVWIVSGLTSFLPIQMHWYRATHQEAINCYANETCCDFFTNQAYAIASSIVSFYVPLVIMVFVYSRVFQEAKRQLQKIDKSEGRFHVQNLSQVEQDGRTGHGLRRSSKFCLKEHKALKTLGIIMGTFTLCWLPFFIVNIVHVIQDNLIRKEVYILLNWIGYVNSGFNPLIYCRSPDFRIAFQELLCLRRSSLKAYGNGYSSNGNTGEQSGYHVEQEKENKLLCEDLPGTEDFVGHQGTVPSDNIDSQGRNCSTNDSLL
CF NFkB block = blocks PAF-induced NF-kB reporter in cystic fibrosis cells; actives 0.86% (n = 360,000); inhibition, % at 5 µM; KKLEB NF-kB-GFP reporter, GFP fluorescence overnight; AID 588850;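 active = at least 50% inhibition at 5 µM, scaled per plate between neutral and stimulator controls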;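 note: PAF is a Pseudomonas aeruginosa culture filtrate used as stimulus; plate controls were PAF-stimulated DMSO wells for no effect and unstimulated DMSO wells for full effect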
HIF-2a block = inhibitors of HIF-2a; inhibition, % at 18.8 µM; actives 0.72% (n = 360,000); 786-0 RCC cells HIF-2a reporter, luciferase luminescence, overnight;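 active = inhibition of the luminescence signal of 40% or more relative to plate controls, in a single-dose primary screen at 18.75 µM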
KKLEB tox = CF airway cell cytotoxicity counter-screen. actives 0.36% (n = 360,000). KKLEB CF airway cells viability, ATPlite luminescence, overnight; stronger effect = lower value; cells stimulated with P. aeruginosa culture filtrate. activity change (cytotoxicity), % at 5 µM;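 active = corrected activity change at or below -50% at 5 µM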
Peg3 promoter = reduces Peg3 promoter-driven luciferase expression in HeLa | HeLa PEG-Prom luciferase reporter, luminescence, overnight | inhibition, % at 20 µM | actives 1.7% (n = 360,000) | AID 588405;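 active = inhibition of at least 50% at 20 µM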
TRPM1 prom inh = MITF TRPM1 promoter inhibition in SK-MEL-5 cells. SK-MEL-5 TRPM1 promoter luciferase, 24 h. inhibition, % at 12.5 µM. actives 0.83% (n = 330,000);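 active = mean inhibition across replicates of 60% or more, whatever share of single replicates reaches that level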
Starred values were filed as active, the others as inactive; . = no result shown; ! = a repeat was not active. The list is not random: actives were taken first. Their share in the collection is about 2.8%.

SMILES	B2AR ag	CF NFkB block	HIF-2a block	KKLEB tox	Peg3 promoter	TRPM1 prom inh
O=C1NC2CCCCC2C(=O)N1OS(=O)(=O)c1ccccc1 (stereo unspecified)	3	12	12	-18	51*	-3
Oc1[nH]c2ccccc2c1N=Nc1nc(Nc2ccccc2)nc(N2CCOCC2)n1	3	34	-16	-15	70*	-8
N=c1c2c(n(Cc3cccc(Cl)c3)c3c1CCC3)CCCC2	5	21	-5	-14	54*	50
CC(=O)NC(c1ccc(F)c(F)c1)c1nc(-c2ccncc2)cs1 (stereo unspecified)	.	-3	9	-4	-2	.
COc1ccc(C(=O)N(c2c(C)cccc2C)C(COC(C)=O)COC(C)=O)cc1	.	.	11	.	.	.
Cc1ccc(NC(=O)Cn2c(O)c(N=NC(N)=S)c3ccccc32)cc1	-8	8	47*	-9	22	43
CN(CCC#N)c1ccc(/C=C(\C#N)c2ccccn2)cc1	-10	-19	-39	-52*	-46	1
COc1ccc(C=C(C(C)=O)C(=O)c2ccccc2)cc1	.	-5	-35	29	-5	.
CN(C)c1cccc(CNC(=O)c2csc(COCCO)n2)c1	.	18	0	-16	-4	.
O=C1C(O)=C(O)C(=O)c2ccccc21	97*	16	14	-4	27	37
C/C(=N\NC(=O)COc1ccccc1-c1ccccc1)c1ccccn1	-1	10	13	-18	46	84*
COc1ccc(C(=O)Nc2ccc3ccccc3n2)c(OC)c1OC	-10	14	-38	-52*	-33	7
C(=N\Nc1nc2ccccc2[nH]1)/c1ccc2c(c1)OCCO2	-2	-5	-75	0	-131	3
COc1cc(/C=C2\SC(=S)N(CC(=O)NC3=NCCS3)C2=O)cc(OC)c1OC	-3	29	13	-20	1	6
COc1ccccc1-n1c(-c2ccccc2)c[n+]2c1CCc1ccccc1-2	-19	-14	14	-1	12	67*!
Cc1ccnc(N2C(=O)c3ccccc3C2=O)c1	-6	9	5	0	23	-10
CCN1CCN(c2c(Cl)cccc2NC(=O)c2ccc([N+](=O)[O-])o2)CC1	-11	50	-2	-12	52*	102*
CC1OC(CC(=O)O)CC2=C1C(=O)c1c(O)cccc1C2=O (stereo unspecified)	75*	101*	87*	-105*	100*	113*
COC(=O)c1sc2ccccc2c1N	3	-31	-139	15	-115	-5
CC(C)(C)OC(=O)N1C(=O)[C@](OC(=O)c2ccccc2)(c2ccccc2)c2cccc(F)c21	.	.	6	.	.	.
CCCCn1nnnc1C(c1ccccc1)N1CCN(C(=O)C2CCCO2)CC1 (stereo unspecified)	.	.	11	.	.	.
C[C@H](CO)N1C[C@H](C)[C@@H](CN(C)S(=O)(=O)c2cccc(C#N)c2)OCc2cnnn2CCCC1=O	.	3	6	1	10	.
Cc1cc(C(=O)COc2cccnc2[N+](=O)[O-])c(C)n1-c1ccccc1	-7	9	74*	0	73*	68*
CC1(C)Cc2c(sc(NC(=O)COc3ccc(Cl)cc3)c2C(N)=O)C(C)(C)N1	7	-3	7	-29	42	1
c1ccc(COc2ncnc3c2ncn3CCCNCC(c2ccccc2)c2ccccc2)cc1	.	21	14	-17	100*	.
SMILES	B2AR ag	CF NFkB block	HIF-2a block	KKLEB tox	Peg3 promoter	TRPM1 prom inh
CCN(CC)/C(=N\S(=O)(=O)c1ccccc1C)c1ccccc1	4	4	5	-2	11	-1
CN(C)CCN(C(=O)c1ccc(S(=O)(=O)N2CCCC2)cc1)c1nc2ccc(Br)cc2s1	16	8	-98	-1	-99	-27
CCOc1ccccc1NC(=O)CNC(=O)c1nn(-c2ccc(OC)c(OC)c2)c(=O)c2ccccc12	10	8	32	-11	45	4
C=C(C)Cn1c2ccc(NC(=O)CCc3cccnc3)cc2c(=O)n1C	.	-6	19	-4	3	.
CCOc1ccc(N2C(=O)CC(Sc3nnnn3-c3ccccc3)C2=O)cc1 (stereo unspecified)	16	49	-1	1	96*	8
CN(CC(=O)N1CCN(c2cccc(Cl)c2)CC1)S(=O)(=O)c1cccs1	53*	-7	-16	-1	9	-8
COc1ccccc1-c1cc(-c2ccccc2)nc(SC(C(N)=O)c2ccccc2)c1C#N (stereo unspecified)	-2	60*	5	-72*	47	38
COc1ccc2c(c1)C(=NNC(=O)c1ccccn1)c1cc(OC)ccc1-2	43*	-127	8	-8	37	-3
CSCCC(NC(=O)c1ccco1)C(=O)N(C)CC(=O)Nc1ccccc1Br (stereo unspecified)	6	-2	15	24	-2	5
Oc1ccc(C[C@@H](CN2CCC[C@@H]2CN2C(=S)NC[C@@H]2Cc2ccccc2)N2C[C@H](Cc3ccccc3)N(CCc3ccccc3)C2=S)cc1	.	4	-8	-17	-17	.
CC(O)(c1ccccc1)c1nc(-c2ccc(S(C)(=O)=O)cc2)cs1 (stereo unspecified)	.	-23	-24	7	-2	.
CCN1CCN(Cc2ccc(NC(=O)c3cc(NC(=O)c4nccnc4N)cc(OC)c3)cc2C(F)(F)F)CC1	-2	42	-21	-16	1	73*
O=c1c2ccccc2nc2c3ccccc3cnn12	-7	-143	-283	-12	-170	-46
CCOc1cc(/C=C2\C(=O)N(c3nc(-c4ccc(Br)cc4)cs3)N=C2c2ccccc2)ccc1O	-87	-2	15	14	51*	-2
C[C@@H]1CN([C@H](C)CO)C(=O)CCCn2cc(nn2)CO[C@H]1CN(C)C(=O)Nc1ccc(C(C)(C)C)cc1	.	-5	5	4	-6	.
O=C(NC1CC1)c1ccc(-c2nc3ccccc3s2)s1	.	-13	47*	-66*	62*	56
NC(N)=N/N=C/c1ccc(OCc2ccc(Cl)cc2)cc1	58*	35	-124	-31	110*	-35
O=C(O)c1ccccc1NS(=O)(=O)c1cccc(-n2sc3ccccc3c2=O)c1	-4	86*	16	73	42	10
CCOc1ccc(-c2[nH]ncc2Oc2ccccc2OCC)c(O)c1	3	3	25	-7	55*	15
CC(C)c1ccc(CC(=O)N2CCC2(C)C(=O)NS(=O)(=O)c2ccc(Cl)s2)cc1 (stereo unspecified)	.	-13	5	17	4	.

Bioassay records: PubChem BioAssay, several laboratories
